The list is not random: actives were taken first. Their share in the collection is about 4%.
RecA intein inh – inhibitors of M. tuberculosis RecA intein splicing. P9WHJ3. cell-free RecA intein splicing, fluorescence. inhibition, % (no concentration beside the values). hit rate 0.75% among 290,000. AID 2221; in the data active = inhibition above about 30%;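 note: 0% = vehicle wells and 100% = reference inhibitor control wells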
Mtb FBA inh – Mtb fructose-bisphosphate aldolase inhibition | inhibition, % at 1 µM | hit rate 2.3% among 360,000 | purified M. tuberculosis FBA, fluorescence read-out | P9WQA3; in the data active = inhibition above about 27%;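 note: 0% = vehicle and 100% = reference inhibitor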
Target sequence (P9WQA3 whole entry, looked up): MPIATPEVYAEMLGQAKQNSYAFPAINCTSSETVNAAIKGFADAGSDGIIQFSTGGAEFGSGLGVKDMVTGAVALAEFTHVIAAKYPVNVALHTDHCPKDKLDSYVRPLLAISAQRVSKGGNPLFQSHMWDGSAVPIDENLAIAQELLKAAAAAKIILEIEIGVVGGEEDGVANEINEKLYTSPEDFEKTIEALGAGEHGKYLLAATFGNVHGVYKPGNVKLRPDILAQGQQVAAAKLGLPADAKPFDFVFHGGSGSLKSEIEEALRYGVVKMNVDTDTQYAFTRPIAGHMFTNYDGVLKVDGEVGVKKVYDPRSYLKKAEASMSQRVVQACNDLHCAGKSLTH
Rv3671c inh – Rv3671c (M. tuberculosis) protease inhibition; P9WHR9; inhibition, % at 5.96 µM; hit rate 0.048% among 320,000; AID 2606; in the data active = inhibition above about 38%;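 note: extracellular domain of Rv3671c used as enzyme; 0% = enzyme with DMSO and 100% = no enzyme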
Mtb betalactam – beta-lactam sensitization of Mtb H37Rv; M. tuberculosis H37Rv growth with meropenem, percent inhibition; inhibition, % at 25 µM; hit rate 0.27% among 330,000;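 note: growth measured after seven days incubation then overnight dye step; 0% = bacteria only wells and 100% = bacteria with antibiotic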
GDH-TPI counter-1 – inhibits GDH-TPI coupling enzymes, artifact for Mtb FBA screen; GDH-TPI coupled enzyme counterscreen, NADH absorbance; inhibition, % at 4.8 µM; hit rate 1.2% among 360,000; in the data active = inhibition above about 30%;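 note: 0% = DMSO wells and 100% = wells lacking the enzyme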
UGM FP inh – inhibitors of M. tuberculosis UDP-galactopyranose mutase. hit rate 0.06% among 320,000. inhibition, % at 10 µM. purified UGM, fluorescence polarization probe displacement. P9WIQ1. AID 504406; in the data active = inhibition above about 10%, passing the limit was not always enough
Mtb FBA confirm – confirmation of M. tuberculosis fructose-bisphosphate aldolase inhibitors; shares compounds with Mtb FBA inh; purified M. tuberculosis FBA, fluorescence read-out; inhibition, % at 1 µM; hit rate 78% among 5,600; in the data active = inhibition above about 27%;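 note: 0% = vehicle wells and 100% = reference inhibitor wells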
GDH-TPI counter-2 – counter-screen for M. tuberculosis FBA inhibitors: GDH-TPI coupled enzyme inhibition | GDH-TPI coupled enzyme counterscreen, fluorescence | hit rate 81% among 5,600 | inhibition, % at 1 µM | shares compounds with Mtb FBA inh; in the data active = inhibition above about 10%
GDH-TPI dose – inhibits GDH-TPI coupling enzymes in dose response. shares compounds with Mtb FBA inh. GDH-TPI coupled enzyme assay, fluorescence, artifact counterscreen. IC50, µM. hit rate 79% among 170
The depositor's hits bear a star; ? = inconclusive; . = no result shown; + = active, no number. Unless noted, the rule behind the calls is not given here.

SMILES	RecA intein inh	Mtb FBA inh	Rv3671c inh	Mtb betalactam	GDH-TPI counter-1	UGM FP inh	Mtb FBA confirm	GDH-TPI counter-2	others
CC1Cc2ccccc2N1C(=O)COC(=O)c1ccccc1NCCO (stereo not given)	-6	109*	-1	-13	16	2	80*	67*
CCOC(=O)Cc1c(C)nc2c(-c3ccccc3)c[nH]n2c1=O	0	85*	2	90	19	-4	176*	172*
CC(=O)Nc1ccc(CCNC(=O)c2ccc3ccccc3c2O)cc1	.	32*	.	.	12	.	+	149*
Cc1nnsc1-c1nc2ccccc2[nH]1	-2	81*	9	-2	13	-1	17	3
Cc1nc(-c2cccc(NC(=O)c3ccc(-n4cccn4)cc3)c2)cs1	.	3	-14	12	-2	0	.	.
COc1ccc(CCn2nnc3ccccc3c2=O)cc1OC	.	3	.	.	1	.	.	.
CN1CCc2c(sc3c2C(=O)NC(c2cccc(OC(=O)c4cccs4)c2)N3)C1 (stereo not given)	-13	4	-20	42	14	6	.	.
C=CCOc1ccccc1CN1CCC(Oc2ccc(C(=O)N3CCCCC3)cc2)CC1	2	1	-10	?	1	-1	.	.
COc1cccc(OC)c1-c1nnc(-c2cn(C)c3ccccc23)o1	-2	80*	8	-3	-4	3	+	178*
CCCc1cc(=O)n2[nH]c(-c3ccccc3)cc2n1	-1	18	2	2	0	3	.	.
Cc1nc2ccc(NC(=O)N3CCOCC3)cc2s1	-5	0	2	15	-5	6	.	.
CCC(C)NC(=S)Nc1ccc2nc(N3CCOCC3)cc(C)c2c1 (stereo not given)	-5	29*	2	2	6	-2	1	-2
CC(C)CNC(=O)c1c(N)n(Cc2ccc3c(c2)OCO3)c2nc3ccccc3nc12	55*	27*	-87	-1	12	0	79*	66*
CC(=O)C[C@H](O)CC(=O)[C@H]1OC(=O)[C@H](C)C/C=C\Cc2ccccc21	.	-3	-4	-5	0	-1	.	.
Cc1ccc(C)c(Cc2c(C)nc3c(C(=O)N4CCOCC4)cnn3c2C)c1	3	62*	-3	-14	6	-5	.	+
COc1cc2c3nc4n(c(=O)c3n(CC(=O)NCC3CCCO3)c2cc1OC)CCS4 (stereo not given)	1	63*	8	-2	14	-1	180*	174*
Cc1ccc(C(C)C)c(OCC(=O)Nc2ccc(N3CCOCC3)cc2N2CCOCC2)c1	.	-2	.	.	2	.	.	.
Cc1cccc(C)c1NC(=O)COc1ccc2c(C)c(Cc3ccccc3)c(=O)oc2c1	0	57*	-4	0	16	2	+	193*
COc1ccc(C(O)c2ncc(-c3ccc4ccccc4c3)[nH]2)cc1 (stereo not given)	.	32*	.	.	5	.	+	+
c1ccc2c(c1)c1cccc3ccc4cccc2c4c31	.	55*	4	4	21	0	75*	64*
COc1ccc(-c2c(-c3cc(OC)cc(OC)c3)n(C)c3ccc(-c4cnc(OC)nc4)cc23)cc1	.	8	3	3	13	-2	.	.
CC(C)OC(=O)c1c(N)n(Cc2ccco2)c2nc3ccccc3nc12	-74	43*	-2	3	-14	0	131*	98*
C/C(CC(=O)Nc1cc(C)ccn1)=N\NC(=O)c1cccc(C)c1O	7	9	9	66	3	-1	.	.
CCN1C(=O)/C(=C/N(C)c2ccccc2)OC1=S	1	-6	0	-5	20	-2	.	.
O=C(/C=C/c1ccccc1)Nc1scc(-c2ccccc2)c1C(=O)O	3	-1	.	.	21	.	.	.
O=C(COC(=O)c1ccccc1SCC(=O)NC1CCS(=O)(=O)C1)NC1CCS(=O)(=O)C1 (stereo not given)	1	3	0	-11	2	3	.	.
O=c1oc2ccccc2cc1-c1ccccc1	1	31*	-4	5	17	0	11	2	GDH-TPI dose=5.2*
CC12CCC(=O)N1c1c(sc3nc(N4CCOCC4)c4c(c13)CCCC4)C(=O)N2 (stereo not given)	-147	63*	9	1	27	0	122*	113*

High-throughput results (PubChem)
